Assay results as given in the supplement of paper PMC7156485.

Each compound was assayed on TDF (assay: H1.0 immunofluorescence intensity relative to DMSO (% of DMSO); higher = stronger H1.0 induction, active = 120 or more). Details: concentration: 10 µM; 24 h.
Outline: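 Treatment: HCC1569 and TDF cells, 800 per well in 384-well plates with RPMI and 10% FBS, were given compounds at 10 µM for 24 h at 37 °C, in triplicate. Readout: after 3.7% formaldehyde fixation, cells were stained with a rabbit anti-H1.0 antibody, an AlexaFluor 647 secondary and DAPI. Reported values are H1.0 nuclear intensity or cell number as percent of the plate control, taken as the median of replicates, with positional smoothing for HCC1569.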
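Also: TDF is a line of transformed human dermal fibroblasts of mesenchymal origin.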

H1.0 immunofluorescence intensity, inactive:
O=C(CCc1ccc(O)cc1)c1c(O)cc(O)cc1OC1OC(CO)C(O)C(O)C1O (configuration not stated) [Phlorizine] 102, CCCCCCCCCCCC=CCCCCC(=O)O [6(Z)-Octadecenoic acid] 101, COc1nc(C)nc(Cl)c1NC1=NCCN1.Cl [Moxonidine hydrochloride] 92, Cc1cc(N)c2ccccc2[n+]1CCCCCCCCCC[n+]1c(C)cc(N)c2ccccc21.[Cl-].[Cl-] [Dequalinium dichloride] 102, O=C1CCC(N2C(=O)c3ccccc3C2=O)C(=O)N1 (racemic) 99.5, O=C(O)CCCC=CCC1C(O)CC(F)C1C=CC(O)C1Cc2ccccc2C1 (configuration not stated) 91.9, CC(C)(C)NCC(O)c1cc(O)cc(O)c1.CC(C)(C)NCC(O)c1cc(O)cc(O)c1.O=S(=O)(O)O (configuration not stated) [Terbutaline hemisulfate] 92.8, O=C1NC(=O)C(=Cc2ccc(-c3ccc(F)cc3O)o2)S1 95.1, CCCCCCCCCCCCCCCCOCC(CO)OC(C)=O (configuration not stated) [1-Hexadecyl-2-O-acetyl-glycerol] 98.3, Br.CN1CCc2cc(O)c(O)cc2C1Cc1ccc(O)c(O)c1.O.O.O (configuration not stated) 93.9

H1.0 immunofluorescence intensity, active:
CN(C)CCCN1c2ccccc2Sc2ccc(Cl)cc21.Cl [Chlorpromazine hydrochloride] 135, O=C(CCl)c1c[nH]c2ccccc12 [2-chloro-1-(1H-indol-3-yl)ethanone] 125
